# Measurements taken from PubChem BioAssay (NCI).
# Compounds without any hit were thinned out: in the full panel of roughly 83,000, 20% have a hit.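 Cell lines were cultured in 96-well plates, exposed to a single compound concentration, and assessed for percent growth 48 hours later.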 A number with no mark means an inactive call. Calls of active or inactive are those of the source. The calls were made as follows: active = growth percent below 10; inactive = the rest.
# System: HL-60(TB) leukemia
# Experiment: NCI-60 one-dose screen, 48 h (100 = growth as untreated, 0 = no growth, -100 = all killed)
# Conditions: 10 µM unless noted
row,Structure (SMILES),growth
1,COC(=O)/C=C/c1cc(OC(C)=O)c2c(c1)C(C(=O)OC)C(c1ccc(OC(C)=O)c(OC(C)=O)c1)O2 (centres undefined),-35% (active)
2,CC(=NCc1ccccc1)c1ccc(O)cc1O,102%
3,COc1cc(-c2csc(NC(=O)c3cc(F)cc(C(F)(F)F)c3)n2)cc(OC)c1OC,14%
4,C=C(Cl)[C@@](Cl)(CBr)CC[C@@H](Br)C(C)(C)Cl,-68.1% (active)
5,COc1ccc2cc1Oc1ccc(cc1)C[C@H]1c3cc(c(OC)cc3CCN1C)Oc1c(OC)c(OC)cc3c1[C@H](C2)N(C)CC3,29.8%
6,O=C(O)CCCN1C(=O)CSC1=S,103%
7,O=C1CCC(=O)CC1,97.7%
8,CCCCOc1nc2ccc(Cl)cc2cc1/C=C/C(=O)/C=C/c1ccc(OC)cc1,89.5%
9,O=C(c1ccccc1)N(CCCl)C(=O)N(CCCl)C(=O)c1ccccc1,90.6%
10,NC(=O)Nc1ccc(-n2cnc3cc(-c4ccc(O)cc4)ccc32)cc1,95.4%
11,CN1CCN(C(=O)C(C)(C)c2ccc(C(=O)Nc3cn4cc(-c5ccncc5)ccc4n3)cc2)CC1,7.51% (active)
12,COC(=O)C(Cc1cnc[nH]1)N1CC(=O)N2[C@@H](c3ccccc3)SC[C@H]2C1=O (some centres undefined),90.3%
13,CCN1CCN(CCNc2nccc(-c3c(-c4ccc(F)c(O)c4)nc4occn34)n2)S1(=O)=O,1.1% (active)
14,COC(=O)[C@]12CC[C@@H](C(=O)/C=C/c3cccnc3)[C@@H]1[C@H]1CC[C@@H]3[C@@]4(C)C/C(=C/c5cccnc5)C(=O)C(C)(C)[C@@H]4CC[C@@]3(C)[C@]1(C)CC2,-30.2% (active)
